In the supplement of paper PMC3334620:
Whole data set: some 33,000 sequences, median “E-score (-0.5 to 0.5)” near -0.011, cut for the highest 2% near 0.28. The entries come from a sample that favours the highest values as a whole.

Each sequence was assayed against T1, Gcr1 (UniProt P07261) (assay: PBM E-score (8-mer binding enrichment) (E-score (-0.5 to 0.5)); higher = stronger / more preferred TF binding). Details: protein concentration: 100 nM; construct: GST-full length.
T1 sequence: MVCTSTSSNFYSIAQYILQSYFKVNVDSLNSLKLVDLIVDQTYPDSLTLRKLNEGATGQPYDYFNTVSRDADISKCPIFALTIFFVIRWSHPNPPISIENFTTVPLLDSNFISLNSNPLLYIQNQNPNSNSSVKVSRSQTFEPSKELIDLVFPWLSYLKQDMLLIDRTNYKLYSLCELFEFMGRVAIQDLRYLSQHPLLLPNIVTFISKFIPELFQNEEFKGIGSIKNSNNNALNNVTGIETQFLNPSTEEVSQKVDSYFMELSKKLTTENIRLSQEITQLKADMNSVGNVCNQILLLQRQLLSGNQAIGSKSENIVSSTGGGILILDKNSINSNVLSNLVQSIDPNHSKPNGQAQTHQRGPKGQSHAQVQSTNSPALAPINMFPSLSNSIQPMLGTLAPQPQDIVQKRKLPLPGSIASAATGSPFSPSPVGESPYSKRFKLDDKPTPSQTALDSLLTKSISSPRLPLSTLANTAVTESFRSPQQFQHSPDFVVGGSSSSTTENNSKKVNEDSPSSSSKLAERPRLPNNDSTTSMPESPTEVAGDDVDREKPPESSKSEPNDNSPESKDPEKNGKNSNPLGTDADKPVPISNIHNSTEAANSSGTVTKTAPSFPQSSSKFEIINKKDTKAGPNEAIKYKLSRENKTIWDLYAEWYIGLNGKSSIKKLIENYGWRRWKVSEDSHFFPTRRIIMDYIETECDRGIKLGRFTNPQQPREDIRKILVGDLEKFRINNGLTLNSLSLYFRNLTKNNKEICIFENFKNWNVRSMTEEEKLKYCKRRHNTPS
Procedure, shortened: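 Full-length yeast transcription factors or their DNA-binding domains, GST-tagged and expressed with PURExpress, were applied at about 100-200 nM to universal all-10-mer Agilent arrays. These arrays had been made double-stranded by primer extension on fresh or once-stripped slides. Detection used fluorescent anti-GST, normalisation used masliner, and E-scores for ungapped eight-base words pooled with reverse complements came from the Universal PBM Analysis Suite.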

Sequence | PBM E-score
TCGTATAA | 0.286
TAATGGAA | 0.28
CTGGCAGC | 0.386
ATTAAAAG | 0.239
CAAGGAAG | 0.143
AAGAAGGT | 0.122
AAGATGCG | 0.198
ATCCGGAA | 0.26
CATGCGTC | -0.0513
AGCTGCAT | -0.077
CGACCCCC | -0.203
CTATAGAC | -0.109
AGTCCAGA | -0.0665
AGCGTCCG | 0.165
CAAGTCAA | -0.0468
ACGGAGCT | -0.175
ATACGCAG | 0.281
ACCCACAC | -0.0404
CGTTCCCA | -0.0578
GAGGCGCC | 0.302
GGGCGCCA | 0.403
TGAGAAAA | 0.0932
ATTTGCAC | 0.0134
CGGCCCCC | 0.0724

Sequence | PBM E-score
CTAGGGTC | 0.00957
CGTAGGGC | -0.108
GTACCTAC | -0.0043
AGAGCGCC | 0.0412
CGGCGTCA | 0.0965
CCGGTATC | 0.288
AGACGCCC | 0.259
GCGGTTCC | 0.314
AAAAAGCT | -0.183
ACCATCCT | 0.0586
ATTCCAGG | 0.097
AAGTGGTA | 0.176
CGTCGGTA | -0.15
CTCCCAAG | 0.0273
CTTGGTTC | 0.149
ATGGCTGC | 0.168
AGCCCCGA | -0.108
CGACCGAC | 0.0935
ACACAAAA | 0.141
CGAGCTTA | -0.185
AACCATCG | -0.148
TGATCCCA | 0.065
CGAATCTA | 0.122
GGATGCTA | 0.44

Sequence | PBM E-score
CAAGTGGA | 0.181
ATGGAAGA | -0.0302
AAGGAAGC | 0.452
AAAGCTAA | -0.0138
CGTAGTGA | -0.043
AGCGTCCA | 0.437
CAGCCACG | 0.12
AATTAGGA | 0.315
GAAGCCGC | 0.439
CGACATTC | -0.0306
ACTCTAGG | -0.0525
AACATCCG | 0.164
CACGCTGC | 0.236
ATGCCGGA | 0.215
CCAGATAC | 0.294
CCCCACAC | 0.108
TAAATACA | 0.161
ACCCGGCA | 0.125
AAAATGGG | 0.29
AGACGCCA | 0.283
GACGCCTC | 0.282
AAAGTGGT | 0.167
CCTTCTAA | -0.0438
GCTGGTCA | -0.151

Sequence | PBM E-score
CGTAGACG | -0.0412
CACCAAAG | 0.047
GAGAAGCC | 0.395
CCGCAACC | 0.316
CAATCTGG | -0.0284
ATGGCCCG | -0.309
ACTATTGC | 0.0299
CGGAGTCC | 0.281
ACCAGATA | 0.0838
CTCTCCAA | -0.0761
CATCTTGG | -0.102
ATTTCCAA | 0.0988
CCACTTCC | 0.305
TGAAAGCA | 0.00794
CACACAAG | 0.128
AAACTGGT | 0.178
CATCAACA | 0.015
ACGGAAGC | 0.344
GGAGTAAC | -0.116
GGTAGCAC | 0.0683
ATGCATCC | -0.00178
AGGCTCAA | -0.283
